Reference: ChEMBL document CHEMBL1157539, “Thousands of chemical starting points for antimalarial lead identification” (Nature, 2010)

How the values were obtained:
Type in all cases: functional
Plasmodium falciparum [1] = experiment: GSK_TCMDC: Inhibition of Plasmodium falciparum 3D7 in whole red blood cells, using parasite LDH activity as an index of growth. Test compounds present at 2uM
Plasmodium falciparum [2] = experiment: GSK_TCMDC: Inhibition of Plasmodium falciparum Dd2 in whole red blood cells, using parasite LDH activity as an index of growth. Test compounds present at 2uM
HepG2 = experiment: GSK_TCMDC: Percent inhibition of human HepG2 cell line. Test compounds present at 10uM.

| SMILES | Inhibition (Plasmodium falciparum [1]) [%] | Inhibition (Plasmodium falciparum [2]) [%] | Inhibition (HepG2) [%] |
| --- | --- | --- | --- |
| Cc1ccnc(NC(c2cccc(Cl)c2Cl)c2ccc3cccnc3c2O)c1 (centres undefined) | 86 | 38 | 46 |
| CCOc1ccc(-n2nc3c(Cl)nnc(-c4ccccc4)c3c2-c2ccccc2)cc1 | 96 | 99 | 0 |
| COc1ccccc1N1CCN(C(C(=O)NCc2cccc(F)c2)c2ccc(C)cc2)CC1 (centres undefined) | 94 | 80 | 4 |
